# In PubChem BioAssay AID1159580 (chemical genetic matrix, 2015):
# Among all 5,500 compounds or so, about 2,000 (36%) were called active. Inconclusive results (about 18%) are left out. The list shows a part of the results. Unmarked numbers belong to inactive results. Cut-off read from the data, not from the text of the source: active = normalized growth mostly below about 0.91 (no sharp cut-off); inconclusive = no clear call, values can overlap the other calls; inactive = mostly above about 0.92.
# Experiment: chemical genetic growth profiling, strain panel (AID 1159580);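 note: tested at 20 µM; growth read once vehicle control cultures reached saturation at 30 °C; 1 = growth at the plate median or of vehicle wells; lower values mean less growth of the strain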
# Details: S. cerevisiae deletion strains, growth OD
smiles,measurement,setting,value
Cc1csc(NC(=O)Nc2ccc(C(F)(F)F)cc2)c1,normalized growth,"locus YAR019C, strain CDC15, active compounds read low",0.971
same,normalized growth,"locus YBL105C, strain PKC1, active compounds read low",0.98
same,normalized growth,"locus YBR135W, strain CKS1, active compounds read low",0.963
same,normalized growth,"locus YBR136W, strain MEC1, active compounds read low",0.98
same,normalized growth,"locus YBR160W, strain CDC28, active compounds read low",0.975
same,normalized growth,"locus YDL017W, strain CDC7, active compounds read low",0.977
same,normalized growth,"locus YDL028C, strain MPS1, active compounds read low",0.981
same,normalized growth,"locus YDL101C, strain DUN1, active compounds read low",1.02
same,normalized growth,"locus YDL108W, strain KIN28, active compounds read low",0.973
same,normalized growth,"locus YDL132W, strain cdc53, active compounds read low",0.97
same,normalized growth,"locus YDL214C, strain PRR2, active compounds read low",0.783
same,normalized growth,"locus YDR052C, strain DBF4, active compounds read low",0.989
same,normalized growth,"locus YDR054C, strain cdc34, active compounds read low",0.95
same,normalized growth,"locus YDR226W, strain ADK1, active compounds read low",0.975
same,normalized growth,"locus YDR477W, strain SNF1, active compounds read low",0.804
same,normalized growth,"locus YER123W, strain YCK3, active compounds read low",0.735
same,normalized growth,"locus YER133W, strain GLC7, active compounds read low",0.848
same,normalized growth,"locus YFL009W, strain cdc4, active compounds read low",0.97
same,normalized growth,"locus YFL029C, strain CAK1, active compounds read low",0.958
same,normalized growth,"locus YFR003C, strain YPI1, active compounds read low",0.972
same,normalized growth,"locus YFR019W, strain FAB1, active compounds read low",0.801
same,normalized growth,"locus YFR028C, strain CDC14, active compounds read low",0.951
same,normalized growth,"locus YGR040W, strain KSS1, active compounds read low",0.848
same,normalized growth,"locus YGR052W, strain FMP48, active compounds read low",0.946
same,normalized growth,"locus YGR092W, strain DBF2, active compounds read low",0.781
same,normalized growth,"locus YHR030C, strain SLT2, active compounds read low",0.891
same,normalized growth,"locus YHR079C, strain IRE1, active compounds read low",0.876
same,normalized growth,"locus YHR082C, strain KSP1, active compounds read low",0.893
same,normalized growth,"locus YHR205W, strain SCH9, active compounds read low",0.453 (active)
same,normalized growth,"locus YIL147C, strain SLN1, active compounds read low",0.978
same,normalized growth,"locus YJL095W, strain BCK1, active compounds read low",0.896
same,normalized growth,"locus YJL128C, strain PBS2, active compounds read low",0.932
same,normalized growth,"locus YJL157C, strain FAR1, active compounds read low",0.718
same,normalized growth,"locus YJR016C, strain ILV3, active compounds read low",0.978
same,normalized growth,"locus YJR066W, strain TOR1 (second series), active compounds read low",0.848
same,normalized growth,"locus YJR066W, strain TOR1, active compounds read low",0.935
same,normalized growth,"locus YKL048C, strain ELM1, active compounds read low",0.928
same,normalized growth,"locus YKL067W, strain YNK1, active compounds read low",0.805
same,normalized growth,"locus YKL101W, strain HSL1, active compounds read low",0.821
same,normalized growth,"locus YKL193C, strain SDS22, active compounds read low",0.969
same,normalized growth,"locus YKL203C, strain TOR2, active compounds read low",0.907
same,normalized growth,"locus YLR113W, strain HOG1, active compounds read low",0.803 (active)
same,normalized growth,"locus YLR133W, strain CKI1, active compounds read low",0.675 (active)
same,normalized growth,"locus YLR403W, strain SFP1, active compounds read low",0.704
same,normalized growth,"locus YML070W, strain DAK1, active compounds read low",0.755
same,normalized growth,"locus YMR001C, strain CDC5, active compounds read low",0.966
same,normalized growth,"locus YMR205C, strain PFK2 (second series), active compounds read low",0.832
same,normalized growth,"locus YMR277W, strain FCP1, active compounds read low",0.965
same,normalized growth,"locus YNL006W, strain LST8, active compounds read low",0.99
same,normalized growth,"locus YNL020C, strain ARK1, active compounds read low",0.753
same,normalized growth,"locus YNL161W, strain CBK1, active compounds read low",0.982
same,normalized growth,"locus YNL183C, strain NPR1, active compounds read low",0.878
same,normalized growth,"locus YNL207W, strain RIO2, active compounds read low",0.965
same,normalized growth,"locus YNL222W, strain SSU72, active compounds read low",0.967
same,normalized growth,"locus YNL307C, strain MCK1 (second series), active compounds read low",0.708
same,normalized growth,"locus YOL078W, strain AVO1, active compounds read low",0.964
same,normalized growth,"locus YOL136C, strain PFK27, active compounds read low",0.739
same,normalized growth,"locus YOR061W, strain CKA2, active compounds read low",0.714
same,normalized growth,"locus YOR119C, strain RIO1, active compounds read low",0.928
same,normalized growth,"locus YOR231W, strain MKK1, active compounds read low",0.864
same,normalized growth,"locus YOR329C, strain SCD5, active compounds read low",0.978
same,normalized growth,"locus YPL031C, strain PHO85, active compounds read low",0.773
same,normalized growth,"locus YPL153C, strain RAD53, active compounds read low",0.868
same,normalized growth,"locus YPL204W, strain HRR25, active compounds read low",0.902
same,normalized growth,"locus YPL209C, strain IPL1, active compounds read low",0.958
same,normalized growth,"locus YPL256C, strain CLN2, active compounds read low",0.857 (active)
same,normalized growth,"locus YPR025C, strain CCL1, active compounds read low",0.963
same,normalized growth,"locus YPR106W, strain ISR1, active compounds read low",0.971
same,normalized growth,"locus YPR111W, strain DBF20, active compounds read low",0.966
same,normalized growth,"strain NNK1, active compounds read low",0.971
same,normalized growth,"strain TSCII, active compounds read low",0.968
